According to the supplement of paper PMC13380429:

Tested on: Vero E6 infected with SARS-CoV-2
Assay: inhibition of SARS-CoV-2 cytopathic effect; higher = more antiviral protection, active = above 15
Conditions: 48 h

Measured: inhibition of SARS-CoV-2 cytopathic effect

N=C(N)NCCC[C@H](NC(=O)c1sccc1NS(=O)(=O)c1cccc2nsnc12)C(=O)O
inactive: 1 nM -1.17% | 8.33 nM 0.96% | 100 nM 1.72% | 833.33 nM 0.4% | 10000 nM 1.98%

CN1CCC2=C(C1)C(c1ccccc1)c1ccccc12 (stereo not given) [phenindamine]
inactive: 1 nM -1.14% | 8.33 nM -0.54% | 100 nM 0.73% | 833.33 nM 2.57% | 10000 nM 1.5%

CC(CN1c2ccccc2Sc2ccccc21)N(C)C (stereo not given) [promethazine]
inactive: 1 nM -0.13% | 8.33 nM -0.16% | 100 nM -1.28% | 833.33 nM 0.5% | 10000 nM 3.03%

COc1ccc(-c2cc3c(C)nc(N)nc3n([C@H]3CC[C@H](OCCO)CC3)c2=O)cn1
inactive: 1 nM -0.21% | 8.33 nM 2.83% | 100 nM 0.43% | 833.33 nM -10.1% | 10000 nM -10.3%

CCN1CCN(C(=O)N[C@@H](C(=O)N[C@@H]2C(=O)N3C(C(=O)O)=C(CSc4nnnn4C)CS[C@H]23)c2ccc(O)cc2)C(=O)C1=O [cefoperazone]
inactive: 1 nM -0.37% | 8.33 nM -0.65% | 100 nM 0.99% | 833.33 nM 3.89% | 10000 nM 2.57%

CCC(=O)NC[C@@H]1C[C@H]1c1cccc2c1CCO2 [tasimelteon]
inactive: 1 nM -0.84% | 8.33 nM 1.68% | 100 nM -0.1% | 833.33 nM 0.64% | 10000 nM -1.54%

Cc1ncc(CO)c(/C=N/NC(=O)c2ccncc2)c1O [pyridoxal-isonicotinoyl-hydrazone]
inactive: 1 nM 3.14% | 8.33 nM -0.89% | 100 nM -0.41% | 833.33 nM 0.28% | 10000 nM -0.54%

Cc1cnc(-c2cc(N3CCN(C(=O)CCS(C)(=O)=O)CC3)ncc2Cl)c(C)c1
inactive: 1 nM -1.36% | 8.33 nM -0.24% | 100 nM 0.43% | 833.33 nM -2.37% | 10000 nM -0.86%

CCn1cc(C(=O)O)c(=O)c2cc(F)c(N3CCN(C)CC3)cc21 [pefloxacin]
inactive: 1 nM 2.27% | 8.33 nM -0.13% | 100 nM 2.84% | 833.33 nM -0.06% | 10000 nM 1.98%

Fc1cc(F)c2c(c1)[C@H]1C=CC[C@H]1C(c1cccnc1)N2 (stereo not given in full) [Golgicide A]
inactive: 1 nM -0.89% | 8.33 nM 0.7% | 100 nM -0.27% | 833.33 nM -0.71% | 10000 nM -3.16%

C/C(=C\c1ccc(C(=O)O)cc1)c1ccc2c(c1)C(C)(C)CCC2(C)C
inactive: 1 nM -0.5% | 8.33 nM -1.23% | 100 nM -2.43% | 833.33 nM 0.15% | 10000 nM 3.67%

Cc1c(C)c2c(c(C)c1O)CCC(C)(COc1ccc(CC3SC(=O)NC3=O)cc1)O2 (stereo not given) [troglitazone]
inactive: 1 nM 1.07% | 8.33 nM 1.5% | 100 nM 1.01% | 833.33 nM 2.48% | 10000 nM 5.84%

C[C@@H](O)[C@H]1C(=O)N2C(C(=O)[O-])=C(SC3Cn4cnc[n+]4C3)[C@H](C)[C@H]12 (stereo not given in full) [biapenem]
inactive: 1 nM -2.15% | 8.33 nM -0.04% | 100 nM 0.1% | 833.33 nM 0.63% | 10000 nM -0.14%

CCOC(=O)[C@@H](C)Oc1ccc(Oc2nc3ccc(Cl)cc3o2)cc1 [fenoxaprop-p-ethyl]
inactive: 1 nM 0.1% | 8.33 nM -0.32% | 100 nM -2.57% | 833.33 nM 2.13% | 10000 nM -0.66%

CC(C)c1c2cc(-c3ccnc(N[C@H]4CC[C@H](NC5CCOCC5)CC4)n3)ccc2nn1C
inactive: 1 nM -0.19% | 8.33 nM -1.61% | 100 nM -2.09% | 833.33 nM -20.8% | 10000 nM -0.88%

O=C(O)C(F)(F)C(F)(F)C(F)(F)C(F)(F)C(F)(F)C(F)(F)C(F)(F)F [ammonium-perfluorocaprylate]
inactive: 1 nM 2.29% | 8.33 nM -0.68% | 100 nM 0.56% | 833.33 nM -0.2% | 10000 nM -2.3%

COc1ccc(C(=O)c2ccccc2O)c(O)c1 [dioxybenzone]
inactive: 1 nM 1.95% | 8.33 nM -0.38% | 100 nM -1.57% | 833.33 nM -0.76% | 10000 nM 2.94%

CCCCCCCCCCCCCCCCOc1nc2ccc(C)cc2c(=O)o1 [cetilistat]
inactive: 1 nM 2.2% | 8.33 nM 1.36% | 100 nM -0.06% | 833.33 nM 0.62% | 10000 nM 0.91%

O=C1CNC(=O)CN1 [piperazinedione]
inactive: 1 nM -1.5% | 8.33 nM -0.79% | 100 nM -1.97% | 833.33 nM -2.42% | 10000 nM -2.4%

CCCCCCCC/C=C\CCCCCCCC(=O)NCc1ccc(O)c(OC)c1 [olvanil]
inactive: 1 nM 1.88% | 8.33 nM -0.08% | 100 nM 4.43% | 833.33 nM 1.07% | 10000 nM 2.19%

CC(C)[C@@H](C)/C=C/[C@@H](C)[C@H]1CC[C@H]2/C(=C/C=C3\C[C@@H](O)CC[C@@H]3C)CCC[C@]12C [dihydrotachysterol]
inactive: 1 nM -0.76% | 8.33 nM 0.52% | 100 nM -1.39% | 833.33 nM -0.26% | 10000 nM -0.14%

CC(C)(C)c1ccc(C(=O)Nc2cn3cc(-n4ccnc4)ccc3n2)cc1
inactive: 1 nM 2.98% | 8.33 nM 0.55% | 100 nM 2.27% | 833.33 nM 2.13% | 10000 nM -0.45%
